Experimental data taken from PubChem BioAssay.
Unmarked numbers belong to inactive results. For some of these results: Results with a measured potency or affinity are listed apart. Active and inactive are the calls of the source. Unless noted, no rule for the calls is given here.

Legend:
[1] = antimalarial activity against Dd2 strain (AID 2302;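 active = growth inhibition above 50% at the single 2 µM test dose, taken to imply half-maximal potency below 2 µM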;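 also: 0% = DMSO untreated growth and 100% = chloroquine plus artemisinin killed control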); conditions: P. falciparum Dd2 in RBCs, LDH growth readout, 72 h; at 2 µM; hits give high values
[2] = HepG2 cytotoxicity, primary screen, cytotoxicity control for P. falciparum antimalarial project, cell-based, ATP luminescence (AID 2303;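 active = inhibition above 50%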;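 also: 0% = DMSO wells and 100% = digitonin-killed cells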); conditions: HepG2 viability, 24-48 h, at 10 µM, hits give high values
[3] = molecular target: L-lactate dehydrogenase (Plasmodium falciparum (isolate CDC / Honduras)) (UniProt Q27743); assay: PfLDH activity inhibition – cell lysate, 3D7 strain, counter-screen for P. falciparum growth inhibition project (AID 2304);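 also: 0% = vehicle and 100% = reference inhibitor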; conditions: P. falciparum 3D7 crude extract, LDH APAD/NBT absorbance; at 2 µM; hits give high values
Sequence of L-lactate dehydrogenase (Plasmodium falciparum (isolate CDC / Honduras)) (Q27743 whole entry, looked up): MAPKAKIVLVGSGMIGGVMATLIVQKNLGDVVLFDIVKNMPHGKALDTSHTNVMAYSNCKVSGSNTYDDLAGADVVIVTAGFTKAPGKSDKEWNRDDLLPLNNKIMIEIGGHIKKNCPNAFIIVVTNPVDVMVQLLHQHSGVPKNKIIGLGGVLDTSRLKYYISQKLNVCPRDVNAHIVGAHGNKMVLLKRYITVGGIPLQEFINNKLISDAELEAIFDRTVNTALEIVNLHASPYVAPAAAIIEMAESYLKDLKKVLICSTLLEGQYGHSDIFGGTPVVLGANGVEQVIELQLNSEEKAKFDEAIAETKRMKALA

[4] = inhibition of 3D7 malaria parasite growth – strain 3D7 (AID 2306);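 also: 0% = DMSO wells and 100% = chloroquine plus artemisinin control wells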; conditions: P. falciparum 3D7 erythrocytic growth, LDH absorbance, 72 h; at 2 µM; hits give high values
[5] = molecular target: Calcium-dependent protein kinase 1 (Plasmodium falciparum (isolate 3D7)) (UniProt P62344); assay: PfCDPK1 kinase inhibitors, biochemical, TCAMS library (AID 1159585; cut-off not given, nearly all actives have IC50 up to about 0.98 µM;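 also: inhibitors leave more ATP so luminescence rises with inhibition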); conditions: recombinant PfCDPK1, Kinase-Glo ATP depletion luminescence
Sequence of Calcium-dependent protein kinase 1 (Plasmodium falciparum (isolate 3D7)) (P62344 whole entry, looked up): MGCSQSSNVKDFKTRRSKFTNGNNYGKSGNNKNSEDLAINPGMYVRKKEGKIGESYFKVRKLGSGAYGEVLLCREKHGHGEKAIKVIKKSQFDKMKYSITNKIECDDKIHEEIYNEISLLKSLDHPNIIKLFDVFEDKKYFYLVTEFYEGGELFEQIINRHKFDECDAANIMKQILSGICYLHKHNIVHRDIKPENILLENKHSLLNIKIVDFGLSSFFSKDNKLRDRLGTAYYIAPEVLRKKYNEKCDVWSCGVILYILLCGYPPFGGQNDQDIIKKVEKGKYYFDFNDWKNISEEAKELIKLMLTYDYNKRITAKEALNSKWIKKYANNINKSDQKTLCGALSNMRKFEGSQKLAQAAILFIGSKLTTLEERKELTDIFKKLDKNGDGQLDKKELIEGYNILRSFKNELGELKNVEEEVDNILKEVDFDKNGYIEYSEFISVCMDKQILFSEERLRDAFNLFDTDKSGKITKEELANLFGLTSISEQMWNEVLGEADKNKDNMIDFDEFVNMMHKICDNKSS

[6] = molecular target: Plasmodium falciparum protein kinase 6 (PK6, PF3D7_1337100) (UniProt Q8IDW1); assay: PfPK6 kinase inhibitors, biochemical, TCAMS library (AID 1159586); conditions: recombinant PfPK6, Kinase-Glo ATP depletion luminescence
Sequence of Plasmodium falciparum protein kinase 6 (PK6, PF3D7_1337100) (Q8IDW1 1-305): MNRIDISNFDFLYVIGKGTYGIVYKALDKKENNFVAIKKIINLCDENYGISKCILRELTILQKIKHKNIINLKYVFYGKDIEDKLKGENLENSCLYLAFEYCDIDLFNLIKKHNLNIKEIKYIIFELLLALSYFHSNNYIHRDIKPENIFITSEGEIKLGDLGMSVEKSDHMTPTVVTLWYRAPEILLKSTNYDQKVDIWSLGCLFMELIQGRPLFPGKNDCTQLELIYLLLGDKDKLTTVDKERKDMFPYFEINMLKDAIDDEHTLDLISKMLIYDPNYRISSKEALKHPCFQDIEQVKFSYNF

[7] = molecular target: Protein kinase 7 (PK7), Plasmodium falciparum 3D7 (PF3D7_0213400) (UniProt Q7YTF7); assay: inhibition of Plasmodium PK7 catalytic activity – biochemical, TCAMS antimalarial set, Kinase-Glo luminescence (AID 1159587); conditions: recombinant PfPK7, Kinase-Glo ATP depletion luminescence
Sequence of Protein kinase 7 (PK7), Plasmodium falciparum 3D7 (PF3D7_0213400) (Q7YTF7 1-343): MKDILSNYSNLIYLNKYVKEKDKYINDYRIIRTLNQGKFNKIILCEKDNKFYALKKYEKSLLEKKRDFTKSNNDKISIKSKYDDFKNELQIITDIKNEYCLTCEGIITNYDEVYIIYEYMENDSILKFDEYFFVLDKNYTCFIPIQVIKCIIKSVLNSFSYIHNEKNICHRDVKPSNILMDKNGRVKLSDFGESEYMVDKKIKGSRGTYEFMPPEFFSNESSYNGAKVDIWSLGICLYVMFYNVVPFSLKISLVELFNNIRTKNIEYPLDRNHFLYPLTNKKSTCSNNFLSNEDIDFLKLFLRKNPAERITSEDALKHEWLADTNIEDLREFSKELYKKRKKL

[8] = molecular target: Calcium-dependent protein kinase 4 (Plasmodium falciparum (isolate 3D7)) (UniProt Q8IBS5); assay: PfCDPK4 kinase inhibitors, biochemical, TCAMS library (AID 1159588; cut-off not given, nearly all actives have IC50 up to about 0.91 µM); conditions: recombinant PfCDPK4, Kinase-Glo ATP depletion luminescence
Sequence of Calcium-dependent protein kinase 4 (Plasmodium falciparum (isolate 3D7)) (Q8IBS5 whole entry, looked up): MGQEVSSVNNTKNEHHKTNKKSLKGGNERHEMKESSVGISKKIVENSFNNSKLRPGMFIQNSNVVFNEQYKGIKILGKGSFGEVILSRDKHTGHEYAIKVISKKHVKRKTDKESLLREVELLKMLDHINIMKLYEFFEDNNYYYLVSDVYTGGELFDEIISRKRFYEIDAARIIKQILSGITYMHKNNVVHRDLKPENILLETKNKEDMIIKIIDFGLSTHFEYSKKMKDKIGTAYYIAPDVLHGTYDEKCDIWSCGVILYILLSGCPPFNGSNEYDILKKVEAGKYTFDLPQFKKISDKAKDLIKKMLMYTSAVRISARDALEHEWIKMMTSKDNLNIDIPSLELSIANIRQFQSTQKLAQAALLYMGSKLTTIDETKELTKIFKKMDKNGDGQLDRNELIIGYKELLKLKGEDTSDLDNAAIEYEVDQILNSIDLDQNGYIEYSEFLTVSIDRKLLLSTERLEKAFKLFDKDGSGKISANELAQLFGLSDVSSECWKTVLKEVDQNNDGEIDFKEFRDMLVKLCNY

Row | Compound | growth inhibition [1] | inhibition [2] | inhibition [3] | growth inhibition [4] | outcome [5] | outcome [6] | outcome [7] | outcome [8]
1 | COc1ccc(NC(=O)NC2CCN(CCCOc3cc(C)nc4ccccc34)CC2)cc1OC | 9% | 3% | 2% | 97% (active) | inactive | inactive | inactive | inactive
2 | Nc1ccc2[nH]cc(C3CCN(CC4CCC(NC(=O)/C=C/c5ccc(Cl)c(Cl)c5)CC4)CC3)c2n1 (stereo not drawn) | 93% (active) | 18% | 1% | 100% (active) | inactive | inactive | inactive | inactive
3 | CC(C)C[C@H](NC(=O)c1ccc(F)cc1)C(=O)N[C@H](/C=N/NC(=O)c1ccccc1)CCc1ccccc1 | 61% (active) | 1% | -2% | 92% (active) | inactive | inactive | inactive | inactive
4 | O=C(/C=C/c1ccc(F)cc1)NC1CCC(CCN2CCCN(c3ccc(C(F)(F)F)cn3)CC2)CC1 (stereo not drawn) | 13% | 29% | -1% | 97% (active) | inactive | inactive | inactive | inactive
5 | Clc1ccc(-c2csc3ncnc(Cl)c23)cc1 | 95% (active) | -3% | -6% | 94% (active) | inactive | inactive | inactive | inactive
6 | COC1CCC(C(=O)Nc2ccc(-c3cccc(-c4nc5ccc(C(F)(F)F)cc5[nH]4)c3)cc2)CC1 (stereo not drawn) | 48% | 69% (active) | -2% | 85% (active) | inactive | inactive | inactive | inactive
7 | CC(C)CC(NC(=O)c1ccc(F)cc1)C(=O)N[C@H](/C=N/N1CCNC1=O)CC(C)C (stereo partly drawn) | 84% (active) | -5% | -4% | 89% (active) | inactive | inactive | inactive | inactive
8 | Nc1c(Cl)cc(C(O)CNCCCCCOCCc2ccc3occc3c2)cc1Cl (stereo not drawn) | 74% (active) | -2% | -1% | 99% (active) | inactive | inactive | inactive | inactive
9 | CCCC(C)Nc1nc(C)cc(N[C@@H](Cc2ccccc2)C(=O)NCc2ccc(C)cc2)n1 (stereo partly drawn) | 93% (active) | 22% | 5% | 101% (active) | inactive | inactive | inactive | inactive
10 | Cc1cccc2[nH]c(-c3ccc(-c4cccc(NC(=O)c5cccc(C(N)=O)c5)c4)cc3)nc12 | 87% (active) | 14% | -1% | 84% (active) | inactive | inactive | inactive | inactive
11 | CC(=O)N1Cc2ccccc2C1=O | -1% | 10% | -4% | 97% (active) | inactive | inactive | inactive | inactive
12 | COc1cc2nc(N3CCC(CNC(=O)/C=C/c4cccc(C)c4)CC3)nc(N)c2cc1OC | 68% (active) | 16% | -8% | 101% (active) | inactive | inactive | inactive | inactive
13 | CC(=O)Nc1cccc(C(=O)Nc2cccc(-c3ccc(-c4nc5ccc(F)cc5[nH]4)cc3)c2)c1 | 9% | 60% (active) | 5% | 95% (active) | inactive | inactive | inactive | inactive
14 | Cc1cccc2[nH]c(-c3cccc(-c4ccc(NC(=O)c5ccncc5)cc4)c3)nc12 | 74% (active) | 34% | -5% | 98% (active) | inactive | inactive | inactive | inactive
15 | COc1ccc(-c2ccccc2CNc2nc(NCCc3ccc(O)cc3)nc(N3CCNCC3)n2)cc1 | 3% | 48% | -3% | 86% (active) | inactive | inactive | inactive | inactive
16 | c1ccc(CSC2=NNC(c3ccccn3)S2)cc1 (stereo not drawn) | 65% (active) | 6% | 0% | 80% (active) | inactive | inactive | inactive | inactive
17 | COc1ccc(CNCc2ccc(F)cc2)cc1-c1ccc(S(=O)(=O)NCCN2CCCC2)c(C)c1 | 56% (active) | 55% (active) | -2% | 98% (active) | inactive | inactive | inactive | inactive
18 | COc1cccc(NC(=O)c2nc(N3CCN(c4ccncc4)CC3)ccc2Cl)c1 | 65% (active) | 14% | 1% | 97% (active) | inactive | inactive | inactive | inactive
19 | Oc1ccccc1CN[C@@H]1CCCC[C@H]1NCc1ccccc1O | 66% (active) | 53% (active) | 2% | 96% (active) | inactive | inactive | inactive | inactive
20 | CCCNCc1ccc(-c2ccc(CN(Cc3cnc(C)cn3)C(=O)CC#N)cc2)nc1 | -3% | 4% | 5% | 92% (active) | inactive | inactive | inactive | inactive
21 | O=c1[nH]nc(-c2ccc(N3CCCC3)c([N+](=O)[O-])c2)c2ccccc12 | 39% | 2% | -6% | 100% (active) | inactive | inactive | inactive | inactive

Row | Compound | growth inhibition [1] | inhibition [2] | inhibition [3] | growth inhibition [4] | outcome [5] | outcome [6] | outcome [7] | outcome [8]
22 | Fc1ccc2nc(-c3ccc(-c4ccc(CN5CCC(CCN6CCCCC6)CC5)cc4)cc3)[nH]c2c1 | 100% (active) | 98% (active) | -9% | 100% (active) | inactive | inactive | inactive | inactive
23 | CCOC(=O)c1[nH]c2ccc(F)cc2c1NC(=O)CN1CCN(c2cccc(C(F)(F)F)c2)CC1 | 90% (active) | 12% | -2% | 96% (active) | inactive | inactive | inactive | inactive
24 | O=C(NC1CCCc2ccccc21)C1CCCN(C(=O)c2ccc(O)c(-c3ccc(Cl)c(Cl)c3)c2)C1 (stereo not drawn) | 54% (active) | -3% | -8% | 88% (active) | inactive | inactive | inactive | inactive
25 | COc1ccc(C2N=C(N)N=C(N)N2c2ccc(Cl)cc2)cc1OC (stereo not drawn) | 4% | 4% | -1% | 85% (active) | inactive | inactive | inactive | inactive
26 | NC(N)=NN=CC(=O)Nc1ccc(Cl)cc1 | 2% | 5% | -1% | 101% (active) | inactive | inactive | inactive | inactive
27 | Oc1ccc(Nc2nc(NCc3ccccc3)c3ccccc3n2)cc1 | 100% (active) | 33% | 3% | 101% (active) | inactive | inactive | inactive | inactive
28 | O=C(CCc1cccnc1)Nc1ccc(-c2cccc(-c3nc4ccc(F)cc4[nH]3)c2)cc1 | 9% | 67% (active) | 2% | 86% (active) | inactive | inactive | inactive | inactive
29 | O=C(c1ccc(-c2ccccn2)s1)N1CCc2cc3nccc(N4CCN5CCC[C@H]5C4)c3cc21 | 49% | -15% | -4% | 96% (active) | inactive | inactive | inactive | inactive
30 | Cn1nccc1C(=O)NCCNCc1ccc(-c2cccc(-c3nc4ccccc4[nH]3)c2)cc1 | 87% (active) | 35% | 2% | 101% (active) | inactive | inactive | inactive | inactive
31 | COc1cc(-c2cc(-c3ccc(OCCN(C)C)cc3)[nH]c2-c2ccncc2)ccc1Cl | 100% (active) | 28% | -2% | 101% (active) | inactive | inactive | inactive | inactive
32 | FC(F)(F)c1ccc2nc(-c3cccc(-c4ccc(CNCC5CCCO5)cc4)c3)[nH]c2c1 (stereo not drawn) | 99% (active) | 29% | -7% | 99% (active) | inactive | inactive | inactive | inactive
33 | CS(=O)(=O)Nc1cccc(-c2cnc3[nH]cc(-c4ccc(CCC(=O)O)cc4)c3c2)c1 | 78% (active) | 7% | 2% | 98% (active) | inactive | inactive | inactive | inactive
34 | Cc1ccc(Cn2ncc(N3CCCNCC3)c(Cl)c2=O)cc1NC(=O)Nc1ccc(-c2ccccc2)cc1 | 38% | 55% (active) | 1% | 101% (active) | inactive | inactive | inactive | inactive
35 | CNC(=O)COC(=O)c1c2c(nc3ccccc13)C(=Cc1ccc3c(c1)OCO3)CCC2 | 36% | 7% | -2% | 83% (active) | inactive | inactive | inactive | inactive
36 | COc1cc2c(cc1OC)CC(NCCCCCCNCCc1ccc(Cl)cc1)CC2 (stereo not drawn) | -1% | 50% (active) | 1% | 98% (active) | inactive | inactive | inactive | inactive
37 | O=C(Cn1c(CCc2cccc(F)c2F)cc(=O)c2cccnc21)N(CCCn1ccnc1)Cc1ccc(-c2ccc(C(F)(F)F)cc2)cc1 | 47% | 38% | -3% | 96% (active) | inactive | inactive | inactive | inactive
38 | CCOC(=O)c1ccc(Nc2cc(Nc3ccc(C(=O)OCC)cc3)nc(C)n2)cc1 | 33% | 4% | 4% | 99% (active) | inactive | inactive | inactive | inactive
39 | Cc1cc(NN=Cc2ccccc2[N+](=O)[O-])c2ccc(F)cc2n1 | 100% (active) | 32% | -4% | 101% (active) | inactive | inactive | inactive | inactive
40 | CN1CCC(C(=O)N(Cc2ccc(-c3ccc(CNCCc4ccc(S(C)(=O)=O)cc4)cn3)cc2)Cc2ccc3c(c2)OCO3)CC1 | 51% (active) | 16% | -3% | 91% (active) | inactive | inactive | inactive | inactive
41 | O=C(Cc1ccccc1)NC(c1ccco1)c1cc(Cl)c2cccnc2c1O (stereo not drawn) | 93% (active) | 44% | -1% | 89% (active) | inactive | inactive | inactive | inactive
